Molecules are shown by their SMILES. Records with an inconclusive call do not appear. Activity calls are given as the source filed them. Calls follow the shape of the dose curve; as a rule, active = well fitted cell-killing curve with a large enough effect; inconclusive = small, poorly fitted or top-dose-only effect; inactive = no such curve, though single readings can be large or run the other way.
Potency is read from the fitted curve at half-maximal effect.

The nature of the experiment: qHTS of pediatric cancer cell lines to identify multiple opportunities for drug repurposing: Primary screen for LAN-5 cells (AID 1347100). The following applies: LAN-5 neuroblastoma viability, CellTiter-Glo luminescence, 48 h; series mostly up to 46 µM. The source says:
Drug repurposing or repositioning has been offered as a strategy for drug development in oncology programs. This approach has special potential for childhood cancers and other rare or orphan diseases, where the expected return on new drug development has been a disincentive to pharmaceuticals.
In this project we exploit the poly-pharmacology of drugs to discover new indications via phenotypic screening of a panel of 19 well-characterized cell lines derived from solid tumors seen in children and adolescents. The goal is to identify approved drugs with previously unrecognized anticancer properties that has the potential to reveal new mechanisms and biological processes involved in carcinogenesis or drug resistance. We employed a titration-based paradigm (quantitative high-throughput screening or qHTS), where all compounds were tested at multiple concentrations for their effect on cell viability. Concentration-response curves (CRCs) were derived directly from the primary screen, and both potency and efficacy values were used to identify compounds with robust bioactivity profiles. We screened the NIH Chemical Genomics Center (NCGC) Pharmaceutical Collection (NPC) and Mechanism Interrogation Plate (MIPE) small molecule collections of approved and investigational compounds against these cell lines; and measured metabolically active cells after 48 hours of compound treatment as a proxy for cell viability.
Assay Submitter: Nathalia J. Martinez, National Center for Advancing Translational Sciences, National Institutes of Health, Rockville, MD, USA; email: natalia.martinez@nih.gov
[1] Shen, M et al. Quantitative high-throughput phenotypic screening of pediatric cancer cell lines identifies multiple opportunities for drug repurposing. Oncotarget 2017 Dec 19;9(4):4758-4772. PMID 29435139.
The cells were obtained from University of North Carolina (UNC), Pediatric Preclinical Testing Program (PPT), and Coriell Institute (CI).
qHTS cell viability assay:
Cells were assayed in growth media at a density of 500-1,000 cells/well. Five microliters of cells were dispensed into 1,536-well, white, solid-bottom, TC-treated plates (Greiner Bio One) using a multidrop dispenser and incubated at 37 degrees C, 5% CO2, under a humidified atmosphere for 5 hours. Twenty-three nanoliters of compounds and controls (neutral control DMSO or positive control bortezomib at final concentration of 2.3 µM) were subsequently transferred by Kalypsys pintool. For primary screens, the MIPE collection was tested at 11-point dilutions (final concentrations range from 0.78 nM to 46 µM) and the NPC collection at 8-point dilutions (final concentrations range from 0.59 nM to 46 µM). Compounds tested in follow-up screens were assayed at 11-point dilutions. Cells were incubated for 48 hours, followed by addition of 3 µL of CellTiter-Glo (Promega). After a 15 min incubation at room temperature, samples were analyzed for luminescence intensity using a ViewLux High-throughput CCD imager equipped with clear filters.
Turning to `C[C@@H](Oc1cc(-c2cnn(C3CCNCC3)c2)cnc1N)c1c(Cl)ccc(F)c1Cl`, the Potency is 1.05 µM (active). The figure for `COC(=O)c1ccc2c(C(=Nc3ccc(N(C)C(=O)CN4CCN(C)CC4)cc3)c3ccccc3)c(O)[nH]c2c1` is 2.35 µM (active).

With `Cn1c(=O)n(-c2ccc(C(C)(C)C#N)cc2)c2c3cc(-c4cnc5ccccc5c4)ccc3ncc21`, the Potency is 1.66 µM (active). The figure for `CCC[C@H](NC(=O)C(C#N)=Cc1cccc(Br)n1)c1ccccc1` is 14.8 µM (active); for `Nc1nc(NCCNc2ncc(-n3ccnc3)c(-c3ccc(Cl)cc3Cl)n2)ccc1[N+](=O)[O-]` it is 10.5 µM (active); for `COc1cccc2nc(-c3cccs3)nc(NN3C(=O)C=C(C)C3=O)c12` it is 0.0935 µM (active). Turning to `CC1(C)CC(=O)c2c(C(F)(F)F)nn(-c3ccc(C(N)=O)c(NC4CCC(OC(=O)CN)CC4)c3)c2C1` (stereo not given), the Potency was 0.187 µM (active).

`Fc1cc(-c2cccc3ncc(-c4cnn(C5CCNCC5)c4)nc23)cc(F)c1CN1CCOCC1`: the Potency was 26.4 µM (active). Consider `O=c1c2ccccc2nc2n1CCc1c-2[nH]c2ccccc12`, for which the Potency result is “inactive”. Regarding `Cc1cc(Nc2ncnc3ccc(-c4ccc(CNCCS(C)(=O)=O)o4)cc23)ccc1Oc1ccn2ncnc2c1`, the Potency was 14.8 µM (active). The value for `Cn1cncc1[C@@](N)(c1ccc(Cl)cc1)c1ccc2c(c1)c(-c1cccc(Cl)c1)cc(=O)n2C` was 5.9 µM (active); that for `OCc1ccc(-c2ccc(-c3ccc(CO)s3)o2)s1` was “inactive”.

As to `Cc1cc(C(=O)N2CCN(c3cccc(Cl)c3)CC2)n(-c2ccccc2)n1`, the Potency was 0.743 µM (active). The figure for `C=CC(=O)Nc1cc2c(Nc3ccc(F)c(Cl)c3)ncnc2cc1OCCCN1CCOCC1` is 6.62 µM (active). Regarding `O=C(CCCCCCC(=O)Nc1ccc([C@H]2O[C@@H](CSc3nc(-c4ccccc4)c(-c4ccccc4)o3)C[C@@H](c3ccc(CO)cc3)O2)cc1)NO`, the Potency was 8.33 µM (active). The value for `CC(C)(C)c1cc(NC(=O)Nc2ccc(-c3cn4c(n3)sc3cc(OCCN5CCOCC5)ccc34)cc2)no1` was “inactive”; that for `CNC(=O)c1ccc(-c2cnc3ncc(Cc4ccc5ncccc5c4)n3n2)cc1F` was “inactive”; that for `CNC(=O)c1ccc(N2C(=S)N(c3cnc(C#N)c(C(F)(F)F)c3)C(=O)C23CCC3)cc1F` was 8.33 µM (active). The figure for `CNC(=O)c1c(F)cccc1Nc1nc(Nc2cc3c(cc2OC)CCN3C(=O)CN(C)C)nc2[nH]ccc12` is 0.0526 µM (active). As to `NC1(Cc2ccc(Cl)cc2)CCN(c2ncnc3[nH]ccc23)CC1`, the Potency is 18.7 µM (active). With `COc1c(N2C[C@@H]3CCCN[C@H]3C2)c(F)cc2c(=O)c(C(=O)O)cn(C3CC3)c12`, the Potency entry is “inactive”. With `Clc1cccc(-n2nnnc2NCc2ccccc2Oc2ccccn2)c1Cl`, the Potency entry was “inactive”.

For the compound `CN1c2cc(O)c(N=NC(N)=O)cc2CC1S(=O)(=O)O` (stereo not given), the Potency entry was “inactive”. The value for `Cc1ccc(NC(=O)C2(c3ccc4c(c3)OC(F)(F)O4)CC2)nc1-c1cccc(C(=O)O)c1` was 0.0833 µM (active); that for `Cc1[nH]nc2ccc(-c3cncc(OC[C@@H](N)Cc4ccccc4)c3)cc12` was 0.372 µM (active). The value for `NC(=O)c1cccc2cn(-c3ccc([C@@H]4CCCNC4)cc3)nc12` was 11.8 µM (active); that for `Cc1cc(CN2CCN(c3c(Br)cnc4nc(-c5ccc(N6CCN(C)CC6)cc5)[nH]c34)CC2)no1` was 0.418 µM (active). Regarding `CC1(C)CCC(c2ccc(Cl)cc2)=C(CN2CCN(c3ccc(C(=O)NS(=O)(=O)c4ccc(N[C@H](CCN5CCOCC5)CSc5ccccc5)c(S(=O)(=O)C(F)(F)F)c4)cc3)CC2)C1`, the Potency is 0.0093 µM (active). The value for `CC1(C)OC2=C(C(=O)c3ccccc3C2=O)[C@H](NCc2ccccc2)[C@H]1O` was 5.26 µM (active); that for `COc1ccc(CC2SC(=O)NC2=O)cc1C(=O)NCc1ccc(C(F)(F)F)cc1` (stereo not given) was “inactive”; that for `CCOc1ccccc1OCCNC(C)Cc1ccc(OC)c(S(N)(=O)=O)c1` (stereo not given) was “inactive”. The value for `Cc1[nH]c2ccccc2c1CCNCc1ccc(C=CC(=O)NO)cc1` was 0.105 µM (active). On to `Cc1cn2cc(C(=O)N(C)CCO)cc(N[C@@H]3CCOc4cccc(C)c43)c2n1`, for which the Potency entry is “inactive”. Take `CC(=O)c1c(C)c2cnc(Nc3ccc(N4CCNCC4)cn3)nc2n(C2CCCC2)c1=O`: the Potency was 18.7 µM (active). Consider `COC(=O)[C@]12CCC(C)(C)C[C@@H]1[C@@H]1C(=O)C=C3[C@@]4(C)C=C(C#N)C(=O)C(C)(C)[C@@H]4CC[C@@]3(C)[C@]1(C)CC2`, for which the Potency is 0.833 µM (active).

As for `CN(C)CC(C)(C)CNc1nn2c(-c3ccccc3)nnc2cc1C1CCC1`, the Potency is 0.418 µM (active). The figure for `COc1ccc(-c2cc3c(C)nc(N)nc3n(C3CCC(OCCO)CC3)c2=O)cn1` (stereo not given) is 0.469 µM (active); for `CC(C)c1ccccc1Cc1cc(C(=O)Nc2ccc(S(=O)(=O)c3ccccc3C(C)(C)C)cc2)c(O)c(O)c1O` it is 23.5 µM (active); for `Cc1cc(Nc2nc(N[C@@H](C)c3ccc(F)cc3)c(C#N)cc2F)n[nH]1` it is 0.418 µM (active). Regarding `C[C@@H]1CN(CC(=O)Nc2ccc3c(c2)Cc2cccc(-c4cc(=O)cc(N5CCOCC5)o4)c2S3)C[C@H](C)O1`, the Potency was 18.7 µM (active).

Source of the values: PubChem BioAssay (NCATS).
